Measured values taken from PubChem BioAssay (NCI).
About 83,000 compounds went through this panel and 20% of them were active in at least one assay; those are over-represented in the sample as a whole.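 Assay: single dose, 48 h. Readout: percent growth (0 = no net growth; negative = cell death). Active: <10.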 Active and inactive are the calls of the source.

Legend:
Experiment in all cases: NCI-60 one-dose screen, 48 h (100 = growth as untreated, 0 = no growth, -100 = all killed)
Details in all cases: 10 µM unless noted
NCI-H23 lung = system: NCI-H23 lung
NCI-H226 lung = system: NCI-H226 lung
NCI-H322M lung = system: NCI-H322M lung
HOP-62 NSCLC = system: HOP-62 NSCLC
NCI-H460 lung = system: NCI-H460 lung
NCI-H522 lung = system: NCI-H522 lung
A549/ATCC NSCLC = system: A549/ATCC NSCLC
786-0 renal = system: 786-0 renal
COLO 205 colon = system: COLO 205 colon
DU-145 prostate = system: DU-145 prostate
K-562 leukemia = system: K-562 leukemia
MALME-3M melanoma = system: MALME-3M melanoma
MDA-MB-231 breast = system: MDA-MB-231 breast
RXF 393 renal = system: RXF 393 renal
SF-268 CNS = system: SF-268 CNS
SF-295 CNS = system: SF-295 CNS
SF-539 CNS = system: SF-539 CNS
UACC-257 melanoma = system: UACC-257 melanoma
M14 melanoma = system: M14 melanoma

Measured: growth

CCC1=CC2CN(C1)Cc1c([nH]c3ccccc13)[C@@](C(=O)OC)(c1cc3c(cc1OC)N(C)[C@H]1[C@@](O)(C(=O)OC)[C@H](OC(C)=O)[C@]4(CC)C=CCN5CC[C@]31[C@@H]54)C2 (stereo partly drawn)
active: NCI-H23 lung 3.64% | NCI-H226 lung -1.33% | NCI-H460 lung 3.4% | NCI-H522 lung -4.74% | 786-0 renal -8.81% | COLO 205 colon -75% | DU-145 prostate -30.1% | SF-539 CNS 6.49% | M14 melanoma -36.8%
inactive: NCI-H322M lung 70% | HOP-62 NSCLC 19.8% | A549/ATCC NSCLC 11% | K-562 leukemia 17% | MALME-3M melanoma 44.5% | MDA-MB-231 breast 30.3% | RXF 393 renal 47.1% | SF-268 CNS 17.4% | SF-295 CNS 15.4% | UACC-257 melanoma 59.1%

O=C(Nc1cccc(Cl)c1)Nc1ccccc1Cl
inactive: NCI-H23 lung 73.1% | NCI-H226 lung 108% | NCI-H322M lung 99.8% | HOP-62 NSCLC 101% | NCI-H460 lung 86% | NCI-H522 lung 42.6% | A549/ATCC NSCLC 80.8% | 786-0 renal 82.1% | COLO 205 colon 121% | DU-145 prostate 95.8% | K-562 leukemia 61.3% | MALME-3M melanoma 92% | MDA-MB-231 breast 73.8% | RXF 393 renal 117% | SF-268 CNS 91% | SF-295 CNS 80.7% | SF-539 CNS 104% | UACC-257 melanoma 86.8% | M14 melanoma 106%

c1cc2c(cc1-c1cnc3nonc3n1)OCO2
inactive: NCI-H23 lung 99.3% | NCI-H226 lung 93.4% | NCI-H322M lung 103% | HOP-62 NSCLC 83.5% | NCI-H460 lung 100% | NCI-H522 lung 55.9% | A549/ATCC NSCLC 97.4% | 786-0 renal 109% | COLO 205 colon 91.2% | DU-145 prostate 103% | K-562 leukemia 59.3% | MALME-3M melanoma 98.6% | MDA-MB-231 breast 75.1% | RXF 393 renal 122% | SF-268 CNS 82.9% | SF-295 CNS 101% | SF-539 CNS 73.2% | UACC-257 melanoma 93% | M14 melanoma 101%

N#CCCn1cnc2c(N)ncnc21
inactive: NCI-H23 lung 101% | NCI-H226 lung 95.9% | NCI-H322M lung 123% | HOP-62 NSCLC 94.6% | NCI-H460 lung 108% | NCI-H522 lung 97.7% | A549/ATCC NSCLC 99.9% | 786-0 renal 96.7% | COLO 205 colon 120% | DU-145 prostate 108% | MALME-3M melanoma 125% | MDA-MB-231 breast 94.2% | RXF 393 renal 120% | SF-268 CNS 110% | SF-295 CNS 102% | SF-539 CNS 97.8% | UACC-257 melanoma 102% | M14 melanoma 102%

COc1cc(C2C(C#N)=C(N)Oc3cc4c(cc32)OCO4)cc2c1OCO2 (stereo not drawn)
active: NCI-H23 lung 8.48% | NCI-H226 lung 0.662% | NCI-H522 lung 5.81% | COLO 205 colon -42.1% | DU-145 prostate 6.37% | RXF 393 renal -12.1% | SF-295 CNS 9.43% | SF-539 CNS 2.43% | M14 melanoma -2.77%
inactive: NCI-H322M lung 44.8% | HOP-62 NSCLC 28.2% | NCI-H460 lung 12.4% | A549/ATCC NSCLC 25.3% | 786-0 renal 31.1% | MALME-3M melanoma 52.6% | MDA-MB-231 breast 36.5% | SF-268 CNS 40.3% | UACC-257 melanoma 66.4%

CC(C)c1cccc(C#N)c1
inactive: NCI-H23 lung 92.8% | NCI-H226 lung 101% | NCI-H322M lung 109% | HOP-62 NSCLC 111% | NCI-H460 lung 103% | NCI-H522 lung 107% | A549/ATCC NSCLC 93.5% | 786-0 renal 102% | COLO 205 colon 115% | DU-145 prostate 104% | K-562 leukemia 109% | MALME-3M melanoma 113% | MDA-MB-231 breast 102% | RXF 393 renal 102% | SF-268 CNS 107% | SF-295 CNS 107% | SF-539 CNS 109% | UACC-257 melanoma 93.4% | M14 melanoma 95.2%

COc1cc(-c2nc(-c3ccc(-c4nc5ccc(F)cc5[nH]4)cc3)no2)cc(OC)c1OC
active: MDA-MB-231 breast 9.59% | RXF 393 renal -3.77%
inactive: NCI-H23 lung 30.4% | NCI-H226 lung 29.2% | NCI-H322M lung 90.7% | HOP-62 NSCLC 26.5% | NCI-H460 lung 43.2% | NCI-H522 lung 18.2% | A549/ATCC NSCLC 42.8% | 786-0 renal 46.4% | COLO 205 colon 60.4% | DU-145 prostate 68.5% | MALME-3M melanoma 46% | SF-268 CNS 35.8% | SF-295 CNS 22.5% | SF-539 CNS 33.9% | UACC-257 melanoma 80.1% | M14 melanoma 43.6%

CCN(CC)CCCC(C)Nc1c(-c2ccccc2)cnc2cc(Cl)ccc12 (stereo not drawn)
active: MALME-3M melanoma -6.83% | UACC-257 melanoma -26.6% | M14 melanoma -95.7%
inactive: NCI-H23 lung 73.2% | NCI-H226 lung 115% | NCI-H322M lung 97.4% | HOP-62 NSCLC 101% | NCI-H460 lung 76.4% | NCI-H522 lung 50.1% | A549/ATCC NSCLC 57.1% | 786-0 renal 52% | COLO 205 colon 85.3% | DU-145 prostate 87.5% | K-562 leukemia 13.3% | MDA-MB-231 breast 63.1% | RXF 393 renal 63.4% | SF-268 CNS 77.7% | SF-295 CNS 86.5% | SF-539 CNS 83.2%

O=C(Nc1ccc([N+](=O)[O-])cc1)c1cc2ccccc2cc1O
active: NCI-H23 lung -35.7% | NCI-H226 lung 1.68% | NCI-H322M lung 3.46% | NCI-H460 lung -33% | NCI-H522 lung -31.5% | A549/ATCC NSCLC -6.53% | 786-0 renal -24.2% | K-562 leukemia 0.836% | MALME-3M melanoma -21.5% | MDA-MB-231 breast -35.5% | RXF 393 renal -10.4% | SF-295 CNS -20.6% | SF-539 CNS 2.51% | UACC-257 melanoma -33.3% | M14 melanoma -11.4%
inactive: HOP-62 NSCLC 13% | COLO 205 colon 67.8% | DU-145 prostate 103% | SF-268 CNS 92.5%

Cc1ccc(C(=O)CC(=O)C(F)(F)C(F)(F)C(F)(F)F)s1
inactive: NCI-H23 lung 105% | NCI-H226 lung 103% | NCI-H322M lung 105% | HOP-62 NSCLC 96.9% | NCI-H460 lung 111% | NCI-H522 lung 121% | A549/ATCC NSCLC 104% | 786-0 renal 97.2% | COLO 205 colon 119% | DU-145 prostate 104% | MALME-3M melanoma 98.7% | MDA-MB-231 breast 92.1% | RXF 393 renal 111% | SF-268 CNS 101% | SF-295 CNS 103% | SF-539 CNS 98.7% | UACC-257 melanoma 105% | M14 melanoma 103%

Nc1c(Br)cc2c(c1Br)Cc1cc(Cl)ccc1-2
inactive: NCI-H23 lung 89.2% | NCI-H226 lung 78.6% | NCI-H322M lung 89.2% | HOP-62 NSCLC 83.4% | NCI-H460 lung 99.7% | NCI-H522 lung 102% | A549/ATCC NSCLC 95.8% | 786-0 renal 108% | COLO 205 colon 106% | DU-145 prostate 112% | MALME-3M melanoma 109% | MDA-MB-231 breast 70% | RXF 393 renal 106% | SF-268 CNS 107% | SF-295 CNS 87.8% | SF-539 CNS 89.5% | UACC-257 melanoma 111% | M14 melanoma 106%

CC(C)N(C(=S)SSC(=S)N(C(C)C)C(C)C)C(C)C
inactive: NCI-H23 lung 101% | NCI-H226 lung 109% | NCI-H322M lung 108% | HOP-62 NSCLC 104% | NCI-H460 lung 110% | NCI-H522 lung 75.7% | A549/ATCC NSCLC 95.9% | 786-0 renal 101% | COLO 205 colon 112% | DU-145 prostate 109% | K-562 leukemia 73.3% | MALME-3M melanoma 101% | MDA-MB-231 breast 119% | RXF 393 renal 120% | SF-268 CNS 103% | SF-295 CNS 101% | SF-539 CNS 108% | UACC-257 melanoma 93.4% | M14 melanoma 101%

CC(C)(C)OC(=O)N1CCCN(CCNc2nccc(-c3c(-c4cccc(O)c4)nc4sccn34)n2)S1(=O)=O
inactive: NCI-H23 lung 94.1% | NCI-H226 lung 91.1% | NCI-H322M lung 92.6% | HOP-62 NSCLC 115% | NCI-H460 lung 91.4% | NCI-H522 lung 92.4% | A549/ATCC NSCLC 101% | 786-0 renal 87.3% | COLO 205 colon 46.2% | DU-145 prostate 85% | MALME-3M melanoma 17.9% | MDA-MB-231 breast 84.3% | RXF 393 renal 78.5% | SF-268 CNS 110% | SF-295 CNS 112% | SF-539 CNS 104% | UACC-257 melanoma 62.3% | M14 melanoma 16.7%

CCCCCCCCCCCC1=NC(C)(C)CN1CC(C)O (stereo not drawn)
inactive: NCI-H23 lung 64.1% | NCI-H226 lung 92.8% | NCI-H322M lung 92.2% | HOP-62 NSCLC 60.2% | NCI-H460 lung 62.6% | NCI-H522 lung 57% | A549/ATCC NSCLC 85.4% | 786-0 renal 69.1% | DU-145 prostate 80.1% | MALME-3M melanoma 79% | MDA-MB-231 breast 44% | RXF 393 renal 28.9% | SF-268 CNS 60.1% | SF-295 CNS 93.3% | SF-539 CNS 63.8% | UACC-257 melanoma 59.5%
active: COLO 205 colon -97.5% | K-562 leukemia -44.6% | M14 melanoma -2.07%

Nc1c(C(=O)Nc2ccccc2)sc2nc3c(cc12)C(=O)CCC3
inactive: NCI-H23 lung 39.5% | NCI-H226 lung 68% | NCI-H322M lung 67.1% | HOP-62 NSCLC 39.9% | NCI-H460 lung 12.9% | A549/ATCC NSCLC 19.7% | 786-0 renal 36.2% | K-562 leukemia 17.1% | MALME-3M melanoma 76.2% | MDA-MB-231 breast 52.1% | SF-268 CNS 53.4% | UACC-257 melanoma 52.8%
active: NCI-H522 lung -33.8% | COLO 205 colon -18.4% | DU-145 prostate 0.618% | RXF 393 renal -9.9% | SF-295 CNS -12.4% | SF-539 CNS 0.845% | M14 melanoma 1.11%

Cc1cc(-c2ccc(N=Nc3c(S(=O)(=O)O)cc4cc(S(=O)(=O)O)cc(O)c4c3O)c(C)c2)ccc1N=Nc1c(S(=O)(=O)O)cc2cc(S(=O)(=O)O)cc(O)c2c1O
inactive: NCI-H23 lung 101% | NCI-H226 lung 99.3% | NCI-H322M lung 80.7% | HOP-62 NSCLC 82.7% | NCI-H460 lung 130% | NCI-H522 lung 99.3% | A549/ATCC NSCLC 101% | 786-0 renal 113% | COLO 205 colon 92% | DU-145 prostate 112% | K-562 leukemia 125% | MALME-3M melanoma 100% | MDA-MB-231 breast 107% | RXF 393 renal 80.1% | SF-268 CNS 104% | SF-295 CNS 94.1% | SF-539 CNS 101% | UACC-257 melanoma 102% | M14 melanoma 103%
